From PubChem BioAssay (NCATS)
Where “and” joins values, the source holds several entries; their conditions need not be identical. Identical values can stand only once. Results filed as inconclusive are left out. A call without a number means that no potency is given here. Calls of active or inactive are those of the source. Unless noted, calls come from the whole dose curve; as a rule, active = well fitted curve in the direction sought with a large enough effect; inconclusive = small, poorly fitted or top-dose-only effect, or another doubt; inactive = no such curve, though single readings can be large; an effect the other way counts as inactive or inconclusive.

How the values were obtained:
[1] = qHTS Assay for Lipid Storage Modulators (AID 1519; calls by dose curve); conditions: Drosophila S3 cells, BODIPY lipid droplet/cell ratio, laser cytometry, cells loaded with oleic acid
Outline: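 Cells seeded at 5,000 per well were treated with compounds over a concentration series and loaded with oleic acid (400 uM, as added). Lipid droplet fluorescence (488 nm excitation, 500-530 nm channel) was read by laser-scanning cytometry and normalized to 20 uM Triacsin C.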

[2] = Cell Viability - LYMP2-023 (AID 975);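 note: cellular ATP measured by luciferase luminescence as viability proxy; nearly all actives have a fitted effect of over 55% in size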
Outline: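 2500 cells/well, 5 hr 37 C; cpd 24 hr 37 C; CellTiter-Glo, 30 min RT; luminescence. qHTS conc-response, Hill fit -> AC50. Pos ctrl tetraoctylammonium bromide.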

[3] = Cell Viability - LYMP2-025 (AID 976)
Outline: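 Seed 2500 LYMP2-025 cells/well; 5 hr at 37 C; add compound; 24 hr at 37 C; add CellTiter-Glo; 30 min RT; read luminescence. AC50 from Hill-modelled concentration-response.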

[4] = Cell Viability - LYMP2-002 (AID 977);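 note: compound exposure lasted 24 h at 37 °C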
Outline: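 Human lymphoblastoid LYMP2-002 cells, 2500 per well, exposed to compounds for 24 h at 37 C in complete medium; viability read as intracellular ATP by CellTiter-Glo luminescence, AC50 from Hill fits.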

[5] = Cell Viability - LYMP2-006 (AID 978); note: nearly all actives have a fitted effect of over 60% in size
Outline: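 In this cytotoxicity screen, the human lymphoblastoid line grew in complete medium with test compounds for 24 hr at 37 C. Cellular ATP served as the viability signal.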

[6] = Cell Viability - LYMP2-007 (AID 979);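 note: cells exposed to compound for 24 h before reading; nearly all actives have a fitted effect of over 60% in size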
Outline: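 Luminescent ATP signal (CellTiter-Glo) serves as the viability read-out after 24 hr compound treatment of lymphoblastoid cells in complete medium at 37 C. Concentration-response data were fitted to the Hill equation to give AC50 values.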

[7] = Cell Viability - LYMP2-008 (AID 980); note: nearly all actives have a fitted effect of over 60% in size
Outline: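 qHTS, human lymphoblastoid line, 2500 cells/well; 5 hr preincubation, 24 hr compound, 37 C. CellTiter-Glo ATP luminescence. AC50 via Hill equation. Tetraoctylammonium bromide positive control.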

[8] = Cell Viability - LYMP2-010 (AID 981); note: nearly all actives have a fitted effect of over 55% in size
Outline: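 Luminescent ATP signal (CellTiter-Glo) served as the viability read-out. Cells of the human lymphoblastoid line were treated with compound over a concentration range for 24 hours at 37 C, and AC50 values came from Hill-equation modeling.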

[9] = Cell Viability - LYMP2-014 (AID 983); note: nearly all actives have a fitted effect of over 50% in size
Outline: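 Luminescent ATP signal (CellTiter-Glo, 30 min at room temperature) serves as the viability read-out after 24 hr compound exposure at 37 C. Cells were seeded at 2500 per well and settled 5 hr beforehand.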

[10] = Cell Viability - LYMP2-016 (AID 984); note: nearly all actives have a fitted effect of over 55% in size
Outline: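 Concentration-dependent ATP depletion measured in LYMP2-016 lymphoblastoid cells, 24 h, 37 C; luciferase-based luminescent detection; Hill-equation AC50.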

[11] = Cell Viability - LYMP2-018 (AID 985); note: nearly all actives have a fitted effect of over 50% in size
Outline: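 Luminescent ATP signal (CellTiter-Glo, read after 30 min at room temperature) reports viable cells after 24 hr compound treatment at 37 C. Concentration-response data were fitted to the standard Hill equation for AC50.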

[12] = Cell Viability - LYMP2-020 (AID 986); note: nearly all actives have a fitted effect of over 55% in size
Outline: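 Luminescent ATP signal (CellTiter-Glo, 30 min at room temperature) is the read-out after 24 h compound treatment of lymphoblastoid cells at 37 C. AC50 values come from Hill-equation fits across concentrations.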

[13] = Cell Viability - LYMP2-022 (AID 987); note: nearly all actives have a fitted effect of over 55% in size
Outline: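 qHTS: human lymphoblastoid cells 2500/well; 5 hr 37 C; cpd added; 24 hr 37 C; CellTiter-Glo, 30 min RT; luminescence. AC50 via Hill fit; tetraoctylammonium bromide positive ctrl.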

[14] = Cell Viability - LYMP2-024 (AID 988); note: nearly all actives have a fitted effect of over 60% in size
Outline: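 Steps: seed 2500 cells/well, 5 hr 37 C; add compound, 24 hr 37 C; add CellTiter-Glo, 30 min room temperature; read luminescence. AC50 derived by Hill modelling of concentration-dependent ATP loss.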

[15] = Cell Viability - LYMP2-026 (AID 989); note: nearly all actives have a fitted effect of over 50% in size
Outline: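 Luminescent ATP signal (CellTiter-Glo, 30 min room temperature) measures viable lymphoblastoid cells after 24 hr compound treatment at 37 C. Decreased ATP reflects acute toxicity; AC50 values come from Hill-equation modeling.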

[16] = target: Alpha-galactosidase A (Homo sapiens) (UniProt P06280); assay: Counterscreen for Glucocerebrosidase Inhibitors: qHTS Assay for Human alpha-Galactosidase at pH 4.5 (AID 992)
Chain of Alpha-galactosidase A (Homo sapiens) (P06280 whole entry, looked up): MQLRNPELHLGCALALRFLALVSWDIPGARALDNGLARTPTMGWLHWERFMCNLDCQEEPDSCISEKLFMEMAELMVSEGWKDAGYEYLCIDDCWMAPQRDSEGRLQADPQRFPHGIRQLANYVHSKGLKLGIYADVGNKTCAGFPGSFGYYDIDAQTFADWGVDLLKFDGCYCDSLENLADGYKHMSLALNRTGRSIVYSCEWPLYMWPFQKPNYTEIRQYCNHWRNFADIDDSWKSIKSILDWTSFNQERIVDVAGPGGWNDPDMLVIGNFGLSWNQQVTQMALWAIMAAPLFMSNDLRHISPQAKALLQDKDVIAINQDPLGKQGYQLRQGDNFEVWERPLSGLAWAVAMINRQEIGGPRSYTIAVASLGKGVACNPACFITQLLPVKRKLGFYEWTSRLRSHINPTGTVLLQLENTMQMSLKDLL
Outline: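 Enzyme at 2 nM final was combined with compound (0.7 nM to 77 uM) and 80 uM 4-methylumbelliferyl alpha-D-galactopyranoside in 50 mM citric acid, 0.005% Tween-20, pH 4.5. After 20 min at room temperature, fluorescence was read (Ex 365/Em 440 nm); AC50 came from Hill fits.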

[17] = Cell Viability - LYMP1-002 - Assay at 24 hr (AID 993)
Outline: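 Cells plated 2500/well, 5 hr 37 C; compounds added, 24 hr 37 C; CellTiter-Glo added, 30 min RT; luminescence read. Tetraoctylammonium bromide positive control. Hill-equation AC50.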

[18] = Cell Viability - LYMP1-002 - Assay at 40 hr (AID 994); note: nearly all actives have a fitted effect of over 60% in size
Outline: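 Luminescent ATP signal served as the viability readout, with decreases taken as toxicity. Cells were treated with compounds across a concentration range for 40 hours at 37 C, and AC50 values came from standard Hill modeling.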

[19] = target: alpha-glucosidase (Oryza sativa, rice) (UniProt Q653V4); assay: Counterscreen for Glucocerebrosidase Inhibitors: qHTS Assay for Rice alpha-Glucosidase at pH 5.0 (AID 997)
Outline: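 Rice alpha-glucosidase (4 nM final) with 400 uM 4-methylumbelliferyl-alpha-D-glucopyranoside in citrate buffer pH 5.0, 20 min at room temperature, stopped at pH 10; fluorescence 365/440 nm, compounds 0.7 nM–77 uM, AC50 from Hill fits.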

[20] = Validation of Assay for Modulators of Lamin A Splicing (AID 1459; active = well fitted curve in the direction sought with a large enough effect in the signal ratio; the % refers to the signal ratio;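 note: cells exposed to compound for two days before reading; ratio rise marks activators and ratio drop marks inhibitors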)
Outline: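 Dual-reporter HeLa S3 line (lamin A-EGFP minigene, DsRed2) treated with compounds 48 hrs, 0.5% DMSO final. Endpoint: EGFP/DsRed2 total intensity ratio from laser-scanning microplate cytometry.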

[21] = measured here: cell count channel max response
[22] = measured here: lipid channel max response

**Q.** Which activity change, negative = inhibition ([1]; at 57.5 µM (top of the series)) does the source give for `CO[C@@]1(NC(=O)CSCC#N)C(=O)N2C(C(=O)O)=C(CSc3nnnn3C)CS[C@@H]21` here?
**A.** Its activity change, negative = inhibition is 0.161% (inactive).

**Q.** And the max response [1, 21]?
**A.** Its max response is -28.1%.

**Q.** What about the max response [1, 22] of the same molecule?
**A.** Its max response is -28.4%.

**Q.** What does the source list for `CN=C(NC#N)NCCSCc1nc[nH]c1C`?
**A.** outcome [2]: inactive; outcome [3]: inactive; Potency [4]: inactive; Potency [5]: inactive; outcome [6]: inactive; outcome [7]: inactive; Potency [8]: inactive; outcome [9]: inactive; outcome [10]: inactive; Potency [11]: inactive; Potency [12]: inactive; Potency [13]: inactive; Potency [14]: inactive; outcome [15]: inactive; outcome [16]: inactive; outcome [17]: inactive; Potency [18]: inactive; outcome [19]: inactive; activity change, negative = inhibition ([1]; at 57.5 µM (top of the series)): 0.49% (inactive) and 5% (inactive); max response [1, 21]: 19.1% and 8.99%; max response [1, 22]: 19.5% and 21.3%

**Q.** Which outcome [2] does the source give for `Nc1nc(N)c2nc(-c3ccccc3)c(N)nc2n1` here?
**A.** The outcome was “inactive”.

**Q.** And the outcome [3]?
**A.** Its outcome is “inactive”.

**Q.** And the Potency [4]?
**A.** The Potency was “inactive”.

**Q.** What about the Potency [5] of the same molecule?
**A.** Its Potency is “inactive”.

**Q.** What about the outcome [7] of the same molecule?
**A.** The outcome was “inactive”.

**Q.** What about the outcome [9] of the same molecule?
**A.** The outcome was “inactive”.

**Q.** And the outcome [10]?
**A.** The outcome was “inactive”.

**Q.** And the Potency [11]?
**A.** Its Potency is “inactive”.

**Q.** What about the Potency [12] of the same molecule?
**A.** The Potency was “inactive”.

**Q.** What about the Potency [14] of the same molecule?
**A.** The Potency was “inactive”.

**Q.** And the outcome [15]?
**A.** Its outcome is “inactive”.

**Q.** What about the outcome [16] of the same molecule?
**A.** Its outcome is “inactive”.

**Q.** What about the outcome [17] of the same molecule?
**A.** The outcome was “inactive”.

**Q.** What about the activity change, negative = inhibition ([1]; at 25.7 µM (top of the series)) of the same molecule?
**A.** Its activity change, negative = inhibition is -0.107% (inactive).

**Q.** And the activity change, negative = inhibition ([1]; at 57.5 µM (top of the series))?
**A.** The activity change, negative = inhibition was -0.933% (inactive).

**Q.** And the max response [1, 21]?
**A.** The max response was -4.41% and -12.1%.

**Q.** What about the max response [1, 22] of the same molecule?
**A.** Its max response is -2.65% and -13.5%.

**Q.** Which outcome [16] does the source give for `Cc1nc2sccn2c(=O)c1CCN1CCC(=C(c2ccc(F)cc2)c2ccc(F)cc2)CC1` here?
**A.** Its outcome is “inactive”.

**Q.** What about the outcome [19] of the same molecule?
**A.** Its outcome is “inactive”.

**Q.** And the activity change, negative = inhibition ([1]; at 57.5 µM (top of the series))?
**A.** The activity change, negative = inhibition was -1.04% (inactive).

**Q.** What about the max response [1, 21] of the same molecule?
**A.** Its max response is 26.4%.

**Q.** What about the max response [1, 22] of the same molecule?
**A.** Its max response is 25.6%.

**Q.** With `CCn1ccnc1CC1COc2ccccc2O1` (stereo not given) as the molecule, how does the activity change, negative = inhibition ([1]; at 57.5 µM (top of the series)) read?
**A.** The activity change, negative = inhibition was 1.49% (inactive).

**Q.** What about the max response [1, 21] of the same molecule?
**A.** Its max response is 56.5%.

**Q.** And the max response [1, 22]?
**A.** Its max response is 60.7%.

**Q.** For `OC(CCN1CCCCC1)(c1ccccc1)C1CCCCC1` (stereo not given), which activity change, negative = inhibition ([1]; at 57.5 µM (top of the series)) is on record?
**A.** Its activity change, negative = inhibition is 1.74% (inactive).

**Q.** And the max response [1, 21]?
**A.** The max response was -10.4%.

**Q.** And the max response [1, 22]?
**A.** The max response was -6.71%.

**Q.** With `CC1=NS(=O)(=O)c2cc(Cl)ccc2N1` as the molecule, how does the outcome [16] read?
**A.** The outcome was “inactive”.

**Q.** What about the outcome [19] of the same molecule?
**A.** Its outcome is “inactive”.

**Q.** What about the activity change, negative = inhibition ([1]; at 25.7 µM (top of the series)) of the same molecule?
**A.** The activity change, negative = inhibition was 4.02% (inactive).

**Q.** And the activity change, negative = inhibition ([1]; at 57.5 µM (top of the series))?
**A.** The activity change, negative = inhibition was 14.6% (inactive).

**Q.** And the max response [1, 21]?
**A.** The max response was 8.52% and 9.84%.

**Q.** And the max response [1, 22]?
**A.** The max response was 14.7% and 27.6%.

**Q.** With `Cc1ccc(Cl)c(Nc2ccccc2C(=O)O)c1Cl` as the molecule, how does the outcome [16] read?
**A.** Its outcome is “inactive”.

**Q.** What about the outcome [19] of the same molecule?
**A.** Its outcome is “inactive”.

**Q.** What about the activity change, negative = inhibition ([1]; at 25.7 µM (top of the series)) of the same molecule?
**A.** The activity change, negative = inhibition was -1.03% (inactive).

**Q.** What about the activity change, negative = inhibition ([1]; at 57.5 µM (top of the series)) of the same molecule?
**A.** The activity change, negative = inhibition was 12.3% (inactive) and -1.87% (inactive).

**Q.** And the max response [1, 21]?
**A.** Its max response is -11.2% and 0.124% and -35.9%.

**Q.** And the max response [1, 22]?
**A.** Its max response is -11.6% and 13.1% and -37%.

**Q.** With `CCCCCCCC/C=C\CCCCCCCC(=O)NCc1ccc(O)c(OC)c1` as the molecule, how does the activity change, negative = inhibition ([1]; at 57.5 µM (top of the series)) read?
**A.** Its activity change, negative = inhibition is -24.2% (inactive).

**Q.** What about the max response [1, 21] of the same molecule?
**A.** Its max response is 15.7%.

**Q.** What about the max response [1, 22] of the same molecule?
**A.** Its max response is -12.6%.

**Q.** With `CCN(CC)CC(=O)Nc1c(C)cccc1C` as the molecule, how does the outcome [16] read?
**A.** The outcome was “inactive”.

**Q.** And the outcome [19]?
**A.** Its outcome is “inactive”.

**Q.** What about the outcome [20] of the same molecule?
**A.** The outcome was “inactive”.
